The record followed here is ChEMBL document CHEMBL1961873, “Compounds: GSK PKIS; Assays: Nanosyn kinase panel” (2012).

One may read the inhibition as the change of the read-out against control, counted positive when it falls.

For assay [1], the target named is Serine/threonine-protein kinase MARK2 (Homo sapiens) (UniProt Q7KZI7). To be noted: at 1 µM.
Assay [2] has as its target PAS domain-containing serine/threonine-protein kinase (Homo sapiens) (UniProt Q96RG2). Particulars: at 0.1 µM.
Assay [3] has the same target. Particulars: at 1 µM.
Assay [4] deals with Phosphorylase b kinase gamma catalytic chain, skeletal muscle/heart isoform (Homo sapiens) (UniProt Q16816). To be noted: at 0.1 µM.
For assay [5] the target is unchanged. To be noted: at 1 µM.
Assay [6] has as its target T1, Phosphorylase b kinase gamma catalytic chain, liver/testis isoform (Homo sapiens) (UniProt P15735).
T1 sequence (whole entry): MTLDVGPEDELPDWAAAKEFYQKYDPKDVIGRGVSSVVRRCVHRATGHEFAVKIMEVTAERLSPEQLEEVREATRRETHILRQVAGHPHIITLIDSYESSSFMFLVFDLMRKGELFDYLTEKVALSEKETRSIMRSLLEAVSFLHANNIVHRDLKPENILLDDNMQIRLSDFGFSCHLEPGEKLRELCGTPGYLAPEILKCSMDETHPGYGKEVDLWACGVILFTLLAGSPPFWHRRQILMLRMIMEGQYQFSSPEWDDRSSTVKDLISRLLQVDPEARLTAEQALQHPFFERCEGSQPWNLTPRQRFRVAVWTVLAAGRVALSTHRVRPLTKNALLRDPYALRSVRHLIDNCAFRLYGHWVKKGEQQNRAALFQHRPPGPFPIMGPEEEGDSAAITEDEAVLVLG
To be noted: at 0.1 µM.

The target in assay [7] is T1, Phosphorylase b kinase gamma catalytic chain, liver/testis isoform (Homo sapiens). Particulars: at 1 µM.
Assay [8] has as its target Serine/threonine-protein kinase pim-1 (Homo sapiens) (UniProt P11309). To be noted: at 0.1 µM.
For assay [9] the target is unchanged. Particulars: at 1 µM.
The target of assay [10] is Serine/threonine-protein kinase pim-2 (Homo sapiens) (UniProt Q9P1W9). To be noted: at 0.1 µM.
Assay [11] has the same target. To be noted: at 1 µM.
In assay [12] the target is Serine/threonine-protein kinase pim-3 (Homo sapiens) (UniProt Q86V86). Particulars: at 0.1 µM.
Assay [13] has the same target. Particulars: at 1 µM.
The target in assay [14] is T2, MAP kinase-activated protein kinase 5 (Homo sapiens) (UniProt Q8IW41).
T2 sequence (whole entry): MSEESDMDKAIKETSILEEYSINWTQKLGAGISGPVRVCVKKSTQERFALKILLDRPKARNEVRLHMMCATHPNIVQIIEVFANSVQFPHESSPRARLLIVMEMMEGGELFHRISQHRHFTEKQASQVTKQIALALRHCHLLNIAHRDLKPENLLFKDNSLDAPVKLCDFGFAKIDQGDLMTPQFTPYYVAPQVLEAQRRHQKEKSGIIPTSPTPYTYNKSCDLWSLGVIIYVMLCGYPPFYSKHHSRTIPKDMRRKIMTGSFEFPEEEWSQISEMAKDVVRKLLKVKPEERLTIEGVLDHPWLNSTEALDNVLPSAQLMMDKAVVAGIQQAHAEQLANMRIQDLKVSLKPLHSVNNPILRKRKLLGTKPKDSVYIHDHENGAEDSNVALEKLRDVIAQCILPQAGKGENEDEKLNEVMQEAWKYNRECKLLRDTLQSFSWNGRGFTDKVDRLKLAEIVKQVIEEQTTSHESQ
To be noted: at 0.1 µM.

In assay [15] the target is T2, MAP kinase-activated protein kinase 5 (Homo sapiens). Particulars: at 1 µM.
The target in assay [16] is Serine/threonine-protein kinase SIK1 (Homo sapiens) (UniProt P57059). To be noted: at 0.1 µM.
The target is the same in assay [17]. Particulars: at 1 µM.
The target of assay [18] is Serine/threonine-protein kinase SIK2 (Homo sapiens) (UniProt Q9H0K1). To be noted: at 0.1 µM.
The target is the same in assay [19]. Particulars: at 1 µM.
In assay [20] the target is T3, Serine/threonine-protein kinase TBK1 (Homo sapiens) (UniProt Q9UHD2).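 Also: values are the mean TBK1 inhibition, taken from the GSK PKIS screening data.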
T3 sequence (whole entry): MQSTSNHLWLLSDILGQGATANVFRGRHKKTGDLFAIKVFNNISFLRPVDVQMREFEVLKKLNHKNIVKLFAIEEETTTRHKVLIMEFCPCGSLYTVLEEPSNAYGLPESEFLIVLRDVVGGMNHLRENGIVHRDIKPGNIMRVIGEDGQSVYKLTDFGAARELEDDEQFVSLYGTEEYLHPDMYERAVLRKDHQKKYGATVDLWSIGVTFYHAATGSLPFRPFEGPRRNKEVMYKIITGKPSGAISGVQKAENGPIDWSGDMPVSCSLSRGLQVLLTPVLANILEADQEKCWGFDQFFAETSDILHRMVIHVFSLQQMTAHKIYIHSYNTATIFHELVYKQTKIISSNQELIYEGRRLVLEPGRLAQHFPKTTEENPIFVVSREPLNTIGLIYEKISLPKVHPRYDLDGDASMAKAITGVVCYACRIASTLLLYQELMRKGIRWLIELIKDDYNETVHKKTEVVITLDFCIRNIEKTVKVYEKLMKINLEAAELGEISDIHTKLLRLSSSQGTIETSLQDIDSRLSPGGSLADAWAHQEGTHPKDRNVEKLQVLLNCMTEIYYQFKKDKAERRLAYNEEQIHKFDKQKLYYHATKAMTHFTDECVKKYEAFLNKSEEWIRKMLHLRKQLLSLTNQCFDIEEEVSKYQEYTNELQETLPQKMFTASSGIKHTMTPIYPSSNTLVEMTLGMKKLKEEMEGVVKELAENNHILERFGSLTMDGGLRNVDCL
To be noted: at 0.1 µM.

Chain of Serine/threonine-protein kinase pim-2 (Homo sapiens) (Q9P1W9 whole entry, looked up): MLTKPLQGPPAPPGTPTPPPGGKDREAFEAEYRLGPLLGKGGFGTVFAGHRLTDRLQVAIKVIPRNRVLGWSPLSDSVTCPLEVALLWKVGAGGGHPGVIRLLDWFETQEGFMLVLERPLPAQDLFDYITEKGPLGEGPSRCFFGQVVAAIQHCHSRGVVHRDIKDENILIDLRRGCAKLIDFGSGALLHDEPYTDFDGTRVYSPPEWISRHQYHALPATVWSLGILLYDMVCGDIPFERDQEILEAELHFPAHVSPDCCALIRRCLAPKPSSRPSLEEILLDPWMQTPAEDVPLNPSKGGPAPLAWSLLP
Chain of Phosphorylase b kinase gamma catalytic chain, skeletal muscle/heart isoform (Homo sapiens) (Q16816 whole entry, looked up, canonical isoform): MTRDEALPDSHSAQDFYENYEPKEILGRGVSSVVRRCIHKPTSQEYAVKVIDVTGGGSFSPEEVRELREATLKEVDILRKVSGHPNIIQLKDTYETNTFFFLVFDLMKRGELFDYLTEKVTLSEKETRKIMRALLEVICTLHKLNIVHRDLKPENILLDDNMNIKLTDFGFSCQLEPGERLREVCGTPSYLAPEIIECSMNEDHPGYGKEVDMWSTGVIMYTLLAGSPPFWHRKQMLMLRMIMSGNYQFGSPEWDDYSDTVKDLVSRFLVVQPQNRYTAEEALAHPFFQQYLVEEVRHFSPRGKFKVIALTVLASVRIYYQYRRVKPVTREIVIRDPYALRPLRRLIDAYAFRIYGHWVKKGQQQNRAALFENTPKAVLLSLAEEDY
Chain of Serine/threonine-protein kinase SIK2 (Homo sapiens) (Q9H0K1 whole entry, looked up): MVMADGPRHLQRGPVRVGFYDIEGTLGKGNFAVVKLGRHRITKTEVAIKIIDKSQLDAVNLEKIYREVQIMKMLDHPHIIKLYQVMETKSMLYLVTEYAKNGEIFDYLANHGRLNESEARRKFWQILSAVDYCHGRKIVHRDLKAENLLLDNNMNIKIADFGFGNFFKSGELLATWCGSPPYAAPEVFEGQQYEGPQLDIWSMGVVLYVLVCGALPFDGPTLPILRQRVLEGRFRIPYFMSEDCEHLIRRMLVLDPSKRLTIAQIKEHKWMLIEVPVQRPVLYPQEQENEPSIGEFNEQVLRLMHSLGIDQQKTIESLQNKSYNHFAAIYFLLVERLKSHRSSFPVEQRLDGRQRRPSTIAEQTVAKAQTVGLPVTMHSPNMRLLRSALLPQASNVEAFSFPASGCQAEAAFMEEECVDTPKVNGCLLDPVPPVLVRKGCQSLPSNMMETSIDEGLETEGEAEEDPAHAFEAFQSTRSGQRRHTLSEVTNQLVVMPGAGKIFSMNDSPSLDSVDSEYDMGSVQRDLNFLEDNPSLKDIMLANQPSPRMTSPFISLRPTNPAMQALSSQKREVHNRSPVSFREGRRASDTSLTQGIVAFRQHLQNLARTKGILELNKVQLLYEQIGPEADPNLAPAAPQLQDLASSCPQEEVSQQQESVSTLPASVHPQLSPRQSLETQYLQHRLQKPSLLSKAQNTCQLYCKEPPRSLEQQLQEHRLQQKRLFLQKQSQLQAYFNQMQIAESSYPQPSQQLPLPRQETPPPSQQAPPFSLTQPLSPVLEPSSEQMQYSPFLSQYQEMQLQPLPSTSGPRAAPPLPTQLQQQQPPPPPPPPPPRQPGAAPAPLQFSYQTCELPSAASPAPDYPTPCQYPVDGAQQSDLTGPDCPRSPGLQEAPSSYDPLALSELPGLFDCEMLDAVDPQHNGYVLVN
Chain of Serine/threonine-protein kinase SIK1 (Homo sapiens) (P57059 whole entry): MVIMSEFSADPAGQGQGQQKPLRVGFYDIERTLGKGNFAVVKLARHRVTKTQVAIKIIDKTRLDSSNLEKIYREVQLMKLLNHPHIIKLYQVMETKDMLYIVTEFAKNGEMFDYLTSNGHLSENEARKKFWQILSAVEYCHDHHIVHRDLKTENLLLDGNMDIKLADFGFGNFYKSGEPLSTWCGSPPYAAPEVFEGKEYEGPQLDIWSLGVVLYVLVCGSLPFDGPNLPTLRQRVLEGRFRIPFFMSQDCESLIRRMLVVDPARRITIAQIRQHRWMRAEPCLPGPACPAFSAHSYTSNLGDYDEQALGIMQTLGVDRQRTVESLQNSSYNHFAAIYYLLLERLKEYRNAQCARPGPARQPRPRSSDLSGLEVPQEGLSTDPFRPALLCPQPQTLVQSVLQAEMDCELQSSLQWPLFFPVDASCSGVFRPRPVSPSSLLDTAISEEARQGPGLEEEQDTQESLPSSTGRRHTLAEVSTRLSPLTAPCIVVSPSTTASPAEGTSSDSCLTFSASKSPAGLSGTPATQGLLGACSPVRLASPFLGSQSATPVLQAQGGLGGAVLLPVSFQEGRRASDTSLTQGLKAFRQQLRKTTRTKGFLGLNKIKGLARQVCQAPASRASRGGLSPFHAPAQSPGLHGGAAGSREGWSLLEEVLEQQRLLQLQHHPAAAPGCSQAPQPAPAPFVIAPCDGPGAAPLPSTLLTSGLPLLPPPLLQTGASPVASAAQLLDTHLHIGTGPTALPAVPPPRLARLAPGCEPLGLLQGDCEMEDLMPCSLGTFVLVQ
Chain of PAS domain-containing serine/threonine-protein kinase (Homo sapiens) (Q96RG2 whole entry, the tested form may be a part): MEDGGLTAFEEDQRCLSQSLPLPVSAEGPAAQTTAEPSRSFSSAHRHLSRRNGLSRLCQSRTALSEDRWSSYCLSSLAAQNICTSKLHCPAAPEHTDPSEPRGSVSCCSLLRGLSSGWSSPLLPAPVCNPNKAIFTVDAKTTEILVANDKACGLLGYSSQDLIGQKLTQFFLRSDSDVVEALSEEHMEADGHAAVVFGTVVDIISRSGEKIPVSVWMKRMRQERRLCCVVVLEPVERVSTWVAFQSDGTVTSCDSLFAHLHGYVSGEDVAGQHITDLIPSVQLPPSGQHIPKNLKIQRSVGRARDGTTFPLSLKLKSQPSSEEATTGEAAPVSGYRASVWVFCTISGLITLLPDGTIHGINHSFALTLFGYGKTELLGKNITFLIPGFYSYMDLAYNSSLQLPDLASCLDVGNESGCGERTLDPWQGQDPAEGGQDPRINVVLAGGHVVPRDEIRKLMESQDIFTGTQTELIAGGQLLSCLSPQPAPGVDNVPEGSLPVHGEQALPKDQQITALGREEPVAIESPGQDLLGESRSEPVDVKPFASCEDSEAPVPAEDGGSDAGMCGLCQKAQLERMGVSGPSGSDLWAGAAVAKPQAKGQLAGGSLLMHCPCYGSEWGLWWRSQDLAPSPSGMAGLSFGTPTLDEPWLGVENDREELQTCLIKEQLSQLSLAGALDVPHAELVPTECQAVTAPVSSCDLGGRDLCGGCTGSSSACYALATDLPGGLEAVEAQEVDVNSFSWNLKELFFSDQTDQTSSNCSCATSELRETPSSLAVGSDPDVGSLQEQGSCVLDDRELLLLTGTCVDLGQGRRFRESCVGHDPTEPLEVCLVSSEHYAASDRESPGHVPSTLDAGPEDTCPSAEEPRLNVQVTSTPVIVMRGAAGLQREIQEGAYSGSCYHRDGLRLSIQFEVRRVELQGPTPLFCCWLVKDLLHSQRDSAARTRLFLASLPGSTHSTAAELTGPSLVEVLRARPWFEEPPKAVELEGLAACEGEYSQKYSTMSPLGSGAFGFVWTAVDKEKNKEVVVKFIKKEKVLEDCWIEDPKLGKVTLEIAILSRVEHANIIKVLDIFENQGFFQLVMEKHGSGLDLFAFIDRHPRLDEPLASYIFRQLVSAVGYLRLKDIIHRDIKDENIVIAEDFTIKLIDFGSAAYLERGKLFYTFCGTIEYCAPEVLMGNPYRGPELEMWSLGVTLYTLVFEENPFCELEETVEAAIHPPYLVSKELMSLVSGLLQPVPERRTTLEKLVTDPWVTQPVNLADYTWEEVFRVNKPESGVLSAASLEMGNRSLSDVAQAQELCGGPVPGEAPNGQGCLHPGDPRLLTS
Chain of Serine/threonine-protein kinase pim-1 (Homo sapiens) (P11309 whole entry, looked up): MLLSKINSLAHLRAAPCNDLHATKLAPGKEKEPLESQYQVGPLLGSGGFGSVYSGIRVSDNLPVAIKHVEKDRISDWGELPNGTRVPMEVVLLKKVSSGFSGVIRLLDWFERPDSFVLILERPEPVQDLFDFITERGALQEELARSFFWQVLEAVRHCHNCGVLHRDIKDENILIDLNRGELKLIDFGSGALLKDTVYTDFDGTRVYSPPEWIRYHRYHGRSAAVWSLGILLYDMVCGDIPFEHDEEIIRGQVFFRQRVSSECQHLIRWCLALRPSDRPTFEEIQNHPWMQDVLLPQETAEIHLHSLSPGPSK

With `COc1ccccc1-c1cc(/C=C2\C(=O)Nc3ncc(Br)cc32)cc(Br)c1O`, the inhibition in assay [1] is 2.22%; in [2], -1.52%; in assay [3], -3.29%; in [4] it was 3.58%; in assay [5], 7.04%; in assay [6] it was 4.87%. Further, the inhibition was 3.85% in [7]; 0.14% in assay [8]; 3.18% in assay [9]; 0.1% in [10]; -0.06% in [11]; -1.67% in [12]. The inhibition in assay [13] is -1.54%; in [14], 1.35%; in assay [15], 0.67%; in assay [16] it was 3.09%; in [17] it was 9.01%; in [18], 0.5%. The inhibition is 10.4% in assay [19] and 0.53% in assay [20].

`CC1(C)CC(n2cnc(-c3ccc(F)cc3)c2-c2ccnc(N)n2)CC(C)(C)N1`: the inhibition in assay [1] was 0.44%; in assay [2], -1.3%; in assay [3], -0.73%; in assay [4] it was 3.51%; in [5] it was 2.36%; in [6], -0.42%. Besides, the inhibition in [7] was -1.13%; in [8], 0.93%; in assay [9], 1.49%; in [10], 0.4%; in assay [11], 0.96%; in assay [12] it was -0.62%. The inhibition in assay [13] worked out at 0.93%; in assay [14] it was 0.28%; in assay [15] it was 0.93%; in assay [16] it was 0.72%; in [17] it was 3.05%; in [18], 1.72%. In addition, the inhibition was found to be 1.15% in assay [19] and 0.42% in assay [20].

Take `CC1=C(C(=O)Nc2ccc3[nH]nc(C)c3c2)C(c2ccc(C(F)(F)F)cc2)CC(=O)N1` (stereo not given): the inhibition in [1] was 4.76%; in assay [2], 0.2%; in [3], -1.78%; in assay [4] it was 4.32%; in assay [5], 0.7%; in [6] it was 2.48%. The inhibition in [7] is -2.45%; in [8], 1.05%; in assay [9] it was 0%; in assay [10], 0%; in assay [11] it was 0.55%; in [12], 0.17%. The inhibition in assay [13] is -2.32%; in assay [14], 0.34%; in assay [15] it was -0.66%; in [16], 0.72%; in assay [17], 1.39%; in assay [18], 4.07%. For the same molecule, the inhibition in [19] was 0.64%; in [20], -1.52%.

In the case of `CN(c1ccc(NC(=O)NCCN2CCOCC2)cc1)c1ccnc(Nc2ccc(CS(C)(=O)=O)cc2)n1`, the inhibition in assay [1] was found to be 2.47%; in assay [2], 0.41%; in assay [3], 2.08%; in [4], 2.5%; in assay [5], 5.5%; in assay [6], 2.91%. Further, the inhibition is 6.71% in [7]; 0.61% in assay [8]; -0.22% in assay [9]; 0.04% in [10]; 0.65% in [11]; 0.45% in [12]. In addition, the inhibition was found to be 2% in assay [13]; 1.83% in assay [14]; 3.14% in assay [15]; 2.8% in assay [16]; 17.4% in assay [17]; 9.27% in assay [18]. Also, the inhibition amounted to 11.2% in assay [19] and 1.55% in assay [20].

On to `NS(=O)(=O)c1ccc(N/N=C2\C(=O)Nc3cccc(CCc4ccncc4)c32)cc1`, for which the inhibition turned out to be 4.73% in assay [1]; 1.68% in assay [2]; 1% in [3]; 4.94% in [4]; 11.7% in assay [5]; 0.33% in [6]. Moreover, the inhibition in assay [7] is -0.92%; in assay [8], 0.54%; in assay [9], 1.13%; in [10], 0.11%; in assay [11], 0.64%; in assay [12], 0.22%. Moreover, the inhibition is 0.75% in [13]; 0.36% in assay [14]; 0.28% in [15]; 1.17% in assay [16]; 2.64% in assay [17]; 2.91% in assay [18]. The inhibition in assay [19] was -0.94%; in [20], 1.99%.

Consider `CC1=C(C(=O)Nc2ccc3[nH]ncc3c2)C(c2ccc(F)cc2)N=C(c2ccc(C(F)(F)F)nc2)N1` (stereo not given), for which the inhibition is 2.79% in assay [1]; -0.13% in assay [2]; -0.98% in [3]; 0.36% in assay [4]; 1.77% in assay [5]; 1.74% in assay [6]. Moreover, the inhibition in [7] was -0.23%; in assay [8], 0.3%; in assay [9] it was -0.09%; in assay [10], 0.44%; in assay [11], 0.66%; in assay [12], 0.08%. Moreover, the inhibition in [13] was -1.05%; in assay [14] it was 0.55%; in assay [15], 0.22%; in [16], 4.91%; in assay [17] it was 4.39%; in [18] it was 2.09%. The inhibition in assay [19] was 4.41%; in assay [20] it was -0.16%.
